Over roughly 25,000 sequences, “ln(normalized median fluorescence intensity)” has its median near 9.3; the highest 2% begin near 10. This excerpt belongs to a sample that is enriched for the highest values.

Results on 25 sequences are retold here after the supplement of paper PMC11417369.

For the assay, the system named is PF3D7_0420300 AP2 domain 1 (GST-tagged). Description: gcPBM binding intensity (ln(normalized median fluorescence intensity)); higher = stronger DNA binding. The essentials: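 The binding buffer was 1× PBS containing 1% milk, 0.2 mg/ml BSA, 0.5% salmon testes DNA and 0.03% Triton X-100. In it, GST-tagged P. falciparum DNA-binding domains expressed in E. coli were applied for 1 h to an Agilent 4 × 180k array of primer-extended double-stranded 36-bp intergenic genomic probes plus negative controls. Binding intensity, read with Alexa488 anti-GST antibody and a 488 nm scan, is the highest Masliner-normalised natural-log median intensity across replicate spots of either probe orientation.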
For TTCATTCAAATTAACGTGCACATTATTAGTAAAAAC, the “gcPBM binding intensity (ln)” value is 9.08. For “AAATATTATACAAAAAAAAAAAAAAAAAAAATATAT [CACACA_negctrl_site52]” the value was 9.39; for “AGTATACGCAGACACACACACACATATATATATATA [CACACA_site1735]”, 9.98. With “TATATAAAAATATACACACACAAATGTATATATATA [CACACA_site220]” the figure was 9.68.

On to “TATAAACACCCATATAAACACACATATAAACCAACA [CACACA_site8790]”, for which the “gcPBM binding intensity (ln)” value is 9.79. “TTTACATATTTATATACACACTTTTGCGTGCGTGGT [CACACA_site6647]”: the “gcPBM binding intensity (ln)” value is 9.21.

Regarding “TATTTTAATTTTTGTTGTACGCAAATGTGAGGGCAT [XGTACX_site4663]”, the “gcPBM binding intensity (ln)” value worked out at 9.17. For “TCATATATTTATGTATGTACATATATATATAGATTA [XGTACX_site380]”, the “gcPBM binding intensity (ln)” value was 9.01. Consider “AAAAAAAACGGACACACACACATTCAATATAAAACA [CACACA_site4189]”, for which the “gcPBM binding intensity (ln)” value came out at 10.2. For “AAAGAAGGGGGGGGAAAAAAAAATAAAAGAGGAAAA [XGTACX_negctrl_site92]” the value was 9.59; for “TATATATATGTATATGTGCACAGTTTTCTTATTAAA [GTGCAC_site9990]”, 9.24. On to “AGAGTATATAAAGTAACACACAATAAAATAAAATAA [CACACA_site2328]”, for which the “gcPBM binding intensity (ln)” value was 9.82. For “GGAATATAAATACATACACACATATATATATATATA [CACACA_site4998]” the value was 9.44; for “AAAAGGAACAGACACACACACATATATAAATATGTA [CACACA_site7656]”, 9.97; for “TACATACACGGACACACACACATATATATATATATA [CACACA_site5883]”, 9.95. With “AACAAATACGAACACACACACACACTAAAAAAAAAA [CACACA_site6386]” the figure was 10.2; with “GATATATATTAATATACACACACACCGATATATATA [CACACA_site8462]”, 10; with “ATTCACTAAAAAATTGCATGCAATAAATTTTTTTTT [TGCATGCA_site962]”, 8.91. With “AAAAAAAAGAAACACACACACATACACATAAATATA [CACACA_site3807]” the figure was 10.1; with “ATAATATAAATATACACACACACATATATATATATA [CACACA_site2905]”, 9.91; with “CATATACACGAACACACACACATATATATATATATA [CACACA_site4437]”, 9.84. Take “CACGCACGCACATACACACACATACACATATAAATA [CACACA_site6907]”: the “gcPBM binding intensity (ln)” value turned out to be 9.95.

Regarding “AAAAAAAAAAAAAACACACACATACACCCAAAAATG [CACACA_site4223]”, the “gcPBM binding intensity (ln)” value was found to be 9.84. For “ATATATGCATATATATGTACATATATATATATATAT [XGTACX_site7403]” the value was 9.22; for “CTTTTTAATAAATATACACACACAAAAAAAAAAAAA [CACACA_site9316]”, 9.73.
